VHR inh abs: blocks human VHR1 dual specificity phosphatase. inhibition, % at 13.3 µM. P51452. recombinant VHR phosphatase, pNPP absorbance. 0.52% of 290,000 active; in the data active = inhibition above about 50%
Target sequence (P51452 whole entry, looked up): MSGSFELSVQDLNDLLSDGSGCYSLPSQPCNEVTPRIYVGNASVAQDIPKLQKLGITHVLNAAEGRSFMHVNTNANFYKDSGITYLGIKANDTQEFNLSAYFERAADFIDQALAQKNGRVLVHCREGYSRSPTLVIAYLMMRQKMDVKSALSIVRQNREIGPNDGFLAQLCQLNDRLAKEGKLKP
RecA intein inh: blocks M. tuberculosis RecA intein splicing | P9WHJ3 | cell-free RecA intein splicing, fluorescence | inhibition, % (test concentration not listed) | 0.75% of 290,000 active | AID 2221; in the data active = inhibition above about 30%
SSB-PriA inh: K. pneumoniae PriA-SSBct interaction inhibition. AlphaScreen SSBct-PriA binding, biotinylated peptide. 0.6% of 430,000 active. inhibition, % at 33 µM; in the data active = inhibition mostly above about 37%, no sharp cut-off; inactive = mostly below about 20%
SARS 3CLpro inh: SARS-CoV 3CLpro protease inhibition. P0C6X7. recombinant SARS-CoV 3CLpro, quenched FRET peptide cleavage. inhibition, % at 6 µM. 0.14% of 290,000 active. AID 1706; in the data active = inhibition above about 12%
CCHF vOTU inh-1: blocks the CCHF virus ovarian tumor domain protease; AID 651958; CCHFV vOTU protease, Pep-AMC fluorescence; 0.55% of 370,000 active; inhibition, % at 11.5 µM
CCHF vOTU inh-2: CCHFV vOTU protease inhibition, confirmation; shares compounds with CCHF vOTU inh-1; Recombinant CCHFV vOTU, Pep-AMC fluorescence; inhibition, % at 11.5 µM; 17% of 1,900 active; AID 686976
A number is an active result; 0 = inactive; - = no result given. Most compounds without a hit are left out; they make up all but 1.7% or so of the library. Rule as the data show it, unless noted: active = inhibition above about 30%; inactive = the rest.

SMILES | VHR inh abs | RecA intein inh | SSB-PriA inh | SARS 3CLpro inh | CCHF vOTU inh-1 | CCHF vOTU inh-2
CCCCCCCCN1C(=O)[C@@H](CC(=O)NCCC(C)C)C[C@@]2(C(=O)OC)C1=C[C@H](C(C)C)O[C@@H]2C1CC1 | - | - | - | - | 34.5 | 0
Cc1ccc(C)c(-c2nnc(NC(=O)CN3C(=O)CCC3=O)o2)c1 | - | - | 0 | - | - | -
C=CC[C@H](CC(=O)N(CCO)Cc1ccccc1)C(=O)N[C@H](COC(=O)[C@@H](CC=C)Cc1ccc(F)cc1)Cc1c[nH]c2ccccc12 | - | - | 0 | - | 31.0 | 0
FC(F)(F)c1cccc(-c2noc(-c3cc(C4CC4)[nH]n3)n2)c1 | - | - | 0 | - | - | -
CC(C)(C)OC(=O)NCCCC[C@H](NC(=O)c1[nH]cnc1C(=O)N[C@@H](Cc1ccccc1)C(=O)OCc1ccccc1)C(=O)OC(C)(C)C | - | - | 0 | - | 31 | 0
CCN(c1ccccc1C)S(=O)(=O)c1cc2c3c(c1)CCC(=O)N3CCC2 | 0 | 0 | 0 | 0 | 0 | -
COC(=O)N1CCC(CNC(=O)c2ccno2)CC1 | - | - | 0 | - | - | -
COc1ccc(/C=N\NC(=O)c2ccncc2)cc1O | - | - | 0 | - | - | -
COc1ccc(C)cc1NC(=O)CSc1nc2c(sc(=S)n2-c2ccccc2)c(=O)[nH]1 | - | - | 0 | - | - | -
Cc1cc(Cl)c(C)c(S(=O)(=O)Oc2ccccc2NC(=O)CCC(=O)O)c1Cl | - | - | 0 | - | 33 | 0
Cc1ccc(-n2ncc3c(C4CC4)nn(CC(=O)N4CCC(C)CC4)c(=O)c32)cc1C | - | - | 0 | - | - | -
CCn1cc(Cl)c(C(=O)NC2CCN(c3cc(C)[nH]n3)CC2)n1 | - | - | 0 | - | - | -
COc1cc(C(=O)N2CCN(Cc3nc(C4CC4)cs3)CC2)c([N+](=O)[O-])cc1OC | - | - | 0 | - | - | -
COc1ccc(N2CC(NC(=O)c3ccccc3Cl)CC2=O)cc1OC (stereo not drawn) | - | - | 0 | - | - | -
O=C(Nc1scc(-c2ccc(F)cc2)c1C(=O)O)c1ccco1 | 0 | 0 | 0 | 0 | 31 | 0
O=C(NCC1CCN(c2ccncc2)CC1)C(=O)Nc1ccccc1Cl | - | - | 0 | - | - | -
COC(=O)/C(=C/Nc1ccc(O)cc1)[N+](=O)[O-] | 0 | 0 | - | 0 | 93.4 | 0
CCN1CCN(c2oc(-c3ccccc3C)nc2S(=O)(=O)c2ccccc2)CC1 | - | - | 38.6 | - | 35.5 | 0
O=C(C1CC=CCC1)N1CCN(c2cc(-n3cncn3)ncn2)CC1 (stereo not drawn) | - | - | 0 | - | - | -
Cc1nn(C)cc1C1C(C#N)=C(N)N(c2ccc(F)c([N+](=O)[O-])c2)C2=C1C(=O)CCC2 (stereo not drawn) | 0 | 0 | 0 | 0 | 29.8 | 0
CCCc1cc(-c2ccc(O)c(OCC)c2)c(C#N)c(N)n1 | 0 | - | 0 | 0 | 39 | 0
O=C(Cc1ccccc1Cl)NCc1cc(-c2ccco2)on1 | - | - | 0 | - | - | -
CN(Cc1ccccc1)c1csc2ccccc2c1=O | - | - | 0 | - | - | -
NC(=O)c1ccc(NC(=O)COC(=O)c2ccccc2SCC(=O)N2CCCC2)cc1 | - | - | - | - | 33 | 0
CCCn1c(SCC(=O)Nc2ccc(Cl)cn2)nnc1C1CC1 | 0 | 0 | 0 | 0 | 34.3 | 0
SMILES | VHR inh abs | RecA intein inh | SSB-PriA inh | SARS 3CLpro inh | CCHF vOTU inh-1 | CCHF vOTU inh-2
COc1ccc(N2CC(NC(=O)Nc3ccccc3SC)CC2=O)cc1OC (stereo not drawn) | - | - | 0 | - | - | -
Cc1ccc(-c2ccc(=O)n(CCCNS(=O)(=O)c3cccs3)n2)cc1 | - | - | 0 | - | - | -
O=C(N/N=C/c1ccco1)c1cnccn1 | 0 | 0 | - | 0 | 0 | -
O=S(=O)(Nc1cccc2ccccc12)c1ccccc1F | 0 | 0 | 0 | 0 | 0 | -
COc1cc(/C=C2/NC(=O)N(Cc3ccccc3F)C2=O)cc(OC)c1O | 0 | - | 0 | 0 | 40 | 0
Cc1nn(S(=O)(=O)c2ccccc2)c(C)c1Sc1ccc([N+](=O)[O-])cc1 | 0 | 0 | 0 | 0 | 0 | -
O=C(O)/C=C/c1ccc(S(=O)(=O)Nc2ccc3[nH]c(=O)[nH]c3c2)cc1 | 0 | 0 | 0 | 0 | 33.2 | 0
NC1=C(Cl)C(=O)c2ccccc2C1=O | - | - | 0 | - | 81 | 81
CCN1CCN(C2=C(NS(=O)(=O)c3ccccc3)C(=O)c3ccccc3C2=O)CC1 | 0 | 0 | 0 | 0 | 46.1 | 0
COC(=O)[C@]12C[C@H](CC(=O)NCC3CCCCC3)C(=O)N(CCc3ccc(OC)c(OC)c3)C1=C[C@H](C(C)(C)C)O[C@@H]2C | - | - | - | - | 31 | 0
c1ccc(-c2oc3ncnc(N4CCN(Cc5ccc6c(c5)OCO6)CC4)c3c2-c2ccccc2)cc1 | - | - | 0 | - | - | -
O=C1CC(C(=O)Nc2ccc(F)cc2)S/C(=N\N=C\c2ccco2)N1 (stereo not drawn) | 0 | 0 | - | 0 | 35 | 0
O=[N+]([O-])c1ccccc1N/N=C/c1ccccc1 | 0 | 0 | - | 0 | 0 | -
Oc1ccc2ccccc2c1-c1sc(Nc2ccccc2)n[n+]1-c1ccc(F)cc1 | 0 | 0 | 0 | 0 | 0 | -
COc1ccc(NC(=O)[C@@H]2CCCN2C(=O)[C@@H]2Cc3ccccc3CN2C(=O)OC(C)(C)C)cc1 | 0 | 0 | 0 | 0 | 35 | 0
CCOCCCNC1=C(Cl)C(=O)c2ccccc2C1=O | 0 | 0 | 0 | 0 | 46.5 | 59.6
Cc1ccc(OCc2n[nH]c(=S)n2-c2ccc(Cl)cc2)cc1 | 0 | 0 | 0 | 0 | 0 | -
Cc1ccc(S(=O)(=O)/N=C2/NC(=O)/C(=C/c3cc([N+](=O)[O-])ccc3O)S2)cc1 | 0 | 0 | - | 0 | 42.5 | 0
CN(C)c1cccc2c1c(NS(=O)(=O)c1cn(C)cn1)nn2C | 0 | 0 | 0 | 0 | 52.0 | 50.3
O=C(CSc1nnc(NC(=O)c2cccs2)s1)Nc1ccccc1C(F)(F)F | - | - | 0 | - | - | -
O=C(NC(=S)N1CCN(c2ccc(O)cc2)CC1)c1ccco1 | - | - | 0 | - | 0 | -
CSc1ccc(/C=N\Nc2nncn2N)cc1 | 0 | 0 | - | 0 | 101.5 | 0
O=[N+]([O-])c1cc(F)c(N2CCc3ccccc3C2)cc1N1CCCCC1 | - | - | 0 | - | - | -
COc1cc(Nc2ccccc2Cl)c([N+](=O)[O-])nc1[N+](=O)[O-] | 0 | 0 | 0 | 0 | 31 | 0
Cn1cc(/C=C2\SC(=S)N(NC(=O)c3ccccc3Cl)C2=O)c2ccccc21 | 0 | - | 0 | 0 | 31 | 0
CCCCN(C(=O)CC1CCCCC1)c1c(N)n(CC(C)C)c(=O)[nH]c1=O | - | - | 0 | - | 31.6 | 0
COc1ccc(Cl)cc1C(=O)NCc1nc(-c2cccn2C)no1 | - | - | 0 | - | - | -
O=[N+]([O-])c1ccccc1NN=Cc1ccccc1 | - | - | 0 | - | - | -
COc1ccc(-c2csc(NC(=O)c3ccccc3NS(=O)(=O)c3ccc(F)c(F)c3)n2)cc1 | 0 | 0 | 0 | 0 | 37.3 | 0
